Reference: PubChem BioAssay (NCI)
About 79,000 compounds went through this panel and 15% of them were active in at least one assay; those are over-represented in the sample as a whole. Rule as the data show it: active = growth inhibition above about 70%; inactive = the rest.

Assays:
[1] = NCI Yeast Anticancer Drug Screen. Data for the rad50 strain (AID 155);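 also: 0% = growth of vehicle-only cultures of the same strain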; conditions: S. cerevisiae rad50 strain growth inhibition; at 50.0 µM; active compounds read high
Outline: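 Genetically altered yeast (DNA repair pathway); compound treatment; growth inhibition vs vehicle ctrl.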

[2] = NCI Yeast Anticancer Drug Screen. Data for the mec2-1 strain (AID 157); conditions: S. cerevisiae mec2-1 strain, at 50.0 µM, active compounds read high
Outline: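 Cells of the genetically defined mec2-1 yeast strain are incubated with test compound. Inhibition of growth is calculated against vehicle-treated controls.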

[3] = NCI Yeast Anticancer Drug Screen. Data for the sgs1 mgt1 strain (AID 161);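 also: 0% = growth of cultures given vehicle only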; conditions: S. cerevisiae sgs1 mgt1 strain, at 50.0 µM, active compounds read high
Outline: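 Read-out: growth inhibition vs vehicle controls. Cells: mutant yeast strain deficient in DNA damage repair.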

[4] = NCI Yeast Anticancer Drug Screen. Data for the cln2 rad14 strain (AID 165);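 also: 0% = growth equal to vehicle treated cultures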; conditions: S. cerevisiae cln2 rad14 strain, at 50.0 µM, active compounds read high
Outline: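 The screen exposed genetically defined yeast (cln2 rad14) to test compounds and scored growth inhibition relative to vehicle-treated controls.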

[5] = NCI Yeast Anticancer Drug Screen. Data for the bub3 strain (AID 167); conditions: S. cerevisiae bub3 mutant strain, at 50.0 µM, active compounds read high
Outline: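 Yeast carrying a defined mutation is treated with each compound, and growth is compared with that of vehicle-exposed cells to give inhibition.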

[6] = NCI Yeast Anticancer Drug Screen. Data for the mlh1 rad18 strain (AID 175); conditions: S. cerevisiae mlh1 rad18 strain growth inhibition; at 50.0 µM; active compounds read high
Outline: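 Compound-treated yeast growth, normalised to vehicle controls. Strain bears defined DNA repair mutations.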

Measured: growth inhibition

Nc1cccc(Cl)c1C(=O)O
inactive: [1] -28.1% | [2] -30.2% | [3] -10.8% | [4] -11.7% | [5] -25.8% | [6] -19.2%

O=[N+]([O-])c1cccc(C=NC23CC4CC(CC(C4)C2)C3)c1
inactive: [1] -2.15% | [2] 7.45% | [3] -29.6% | [4] 28.7% | [5] 30.1% | [6] -4.15%

CC(=O)OC1CCC2(C)C(CCC3C2CCC2(C)C3CC3OC(CCC(C)CO)C(C)C32)C1 (stereo not given)
inactive: [1] 14.8% | [2] 8.55% | [3] -0.45% | [4] 19.6% | [5] -0.75% | [6] 10.1%

CC(C)Cc1cnc(CC(C)C)c(=O)[nH]1
inactive: [1] -13.6% | [2] -44.6% | [3] -28.1% | [4] 10.8% | [5] -40.2% | [6] -25.9%

CCCCOP(=O)(OCCCC)C(c1ccccc1)(c1ccccc1)c1ccccc1
inactive: [1] 48.9% | [2] 42.5% | [3] 49.8% | [4] 42.5% | [5] 5.9% | [6] 59.6%

O=c1c(O)c(-c2ccccc2)oc2cc(O)cc(O)c12
inactive: [1] 24.5% | [2] 4.4% | [3] 40.9% | [4] 25.8% | [5] 27.4% | [6] 28.7%

C[CH2][Sn]([CH2]C)([O]P(=O)(C[Si](C)(C)C)c1ccccc1)[O]P(=O)(C[Si](C)(C)C)c1ccccc1 (stereo not given)
inactive: [1] 0% | [2] 8.7% | [3] 4.2% | [4] 24% | [5] 53.2% | [6] 17.2%

CN(C)N=Nc1ccc(C(=O)NC(Cc2ccccc2)C(=O)O)cc1 (stereo not given)
inactive: [1] 1.45% | [2] -4.1% | [3] 3.2% | [4] 0.55% | [5] 3.3% | [6] 6.45%

CC(C(=O)O)N(CCC#N)CCC#N (stereo not given)
inactive: [1] 17.8% | [2] -6.05% | [3] -0.5% | [4] 0.1% | [5] 2.35% | [6] 3.4%

CCC(C)OC(=O)CC(c1ccccc1)N1CCCCC1 (stereo not given)
inactive: [1] 7.5% | [2] -10.4% | [3] 3% | [4] -26.4% | [5] -0.65% | [6] -4.5%

CCCCOc1ccc(Nc2c(C(=O)O)cnc3cc4c(cc23)OCO4)cc1
inactive: [1] -11.1% | [2] 3.25% | [3] -13.7% | [4] 5.4% | [5] -4.85% | [6] 18.4%

N#CCCSC(=S)C(C#N)C(=N)c1ccccc1 (stereo not given)
inactive: [1] 13.2% | [2] 2.25% | [3] 14.2% | [4] 1.5% | [5] -18.9% | [6] 10.3%

CN1C/C(=C\c2ccc(C(=O)O)cc2)C(=O)/C(=C/c2ccc(C(=O)O)cc2)C1
inactive: [1] 33.3% | [2] 5.35% | [3] 28.1% | [4] 20.9% | [5] -5% | [6] 19.7%

COC(=O)N/C(C)=N/OCc1ccccc1
inactive: [1] 1.2% | [2] 0.6% | [3] 4.3% | [4] 8.8% | [5] 15% | [6] -11.7%

COC(=O)C1(C(=O)OC)C2CCCCC21 (stereo not given)
inactive: [1] 4.65% | [2] 9.3% | [3] -6.6% | [4] 12.8% | [5] -13.9% | [6] 7.1%

Cc1cccc(N=Nc2ccc(O)c(CN(C)C)c2)c1
inactive: [1] -17% | [2] 8.9% | [3] -0.35% | [4] -5.5% | [5] 29.1% | [6] 20.2%

COC(=O)Nc1cccc(-c2nc3ccc(NC(=O)OC)cc3c(=O)n2-c2ccccc2)c1
inactive: [1] -26.3% | [2] -16.9% | [3] -22.6% | [4] 8.55% | [5] -15.8% | [6] 5%

CSc1cc2c(cc1N)C(=O)c1ccccc1-2
inactive: [1] 12.5% | [2] 2.45% | [3] 7.4% | [4] -24.1% | [5] -13.1% | [6] 12.9%

CC(C)CC1NC(=O)OC1=O (stereo not given)
inactive: [1] 6.7% | [2] 0.9% | [3] -9.7% | [4] -17.6% | [5] 1.25% | [6] 0.35%

CC(C)(CCCCC(C)(C)C1NC(=O)N1)C1NC(=O)N1
inactive: [1] -42.6% | [2] -7.4% | [3] -67.9% | [4] -46.5% | [5] -9.1% | [6] -43.1%
